Screening results deposited in PubChem by National Center for Advancing Translational Sciences (NCATS).
VP16 counter – Gal4-VP16 reporter inhibition counter-screen. Drosophila S2 Gal4-VP16 UAS-luciferase, luminescence, 20 h. Potency, µM (highest dose often 53.6 µM), usual class: inhibitors. 310,000 tested, 3.5% active. AID 2546;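 further: Gal4-VP16 expression switched on by copper sulfate through the metallothionein promoter; nearly all actives have a fitted effect of over 50% in size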
IL-1B inflam inh – inflammasome signaling inhibition, IL-1 beta readout | THP-1 LPS/ATP IL-1B secretion, AlphaLISA, 16 h; hits give low values | activity change, % at 57.5 µM | 360,000 tested, 4.7% active | AID 743279; in the data active means activity change below about -50%; inconclusive means mostly about -30% to -49%
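Secreted IL-1B measured by AlphaLISA bead assay after 16 h compound exposure of THP-1 cells; compounds (final up to 57.5 uM) added 1 h before LPS (250 ng/mL) and ATP (1.25 mM) stimulation; lower signal means less secretion.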
RORg inh – blocks mouse ROR gamma transcriptional activity. AID 2551. Potency, µM (series often up to 53.6 µM), actives largely listed as inhibitors. P51450. 310,000 tested, 5.4% active. Drosophila S2 Gal4-RORgamma UAS-luciferase reporter, 20 h; further: nearly all actives have a fitted effect of over 60% in size
Target sequence (P51450 whole entry, looked up, the tested form may be a part): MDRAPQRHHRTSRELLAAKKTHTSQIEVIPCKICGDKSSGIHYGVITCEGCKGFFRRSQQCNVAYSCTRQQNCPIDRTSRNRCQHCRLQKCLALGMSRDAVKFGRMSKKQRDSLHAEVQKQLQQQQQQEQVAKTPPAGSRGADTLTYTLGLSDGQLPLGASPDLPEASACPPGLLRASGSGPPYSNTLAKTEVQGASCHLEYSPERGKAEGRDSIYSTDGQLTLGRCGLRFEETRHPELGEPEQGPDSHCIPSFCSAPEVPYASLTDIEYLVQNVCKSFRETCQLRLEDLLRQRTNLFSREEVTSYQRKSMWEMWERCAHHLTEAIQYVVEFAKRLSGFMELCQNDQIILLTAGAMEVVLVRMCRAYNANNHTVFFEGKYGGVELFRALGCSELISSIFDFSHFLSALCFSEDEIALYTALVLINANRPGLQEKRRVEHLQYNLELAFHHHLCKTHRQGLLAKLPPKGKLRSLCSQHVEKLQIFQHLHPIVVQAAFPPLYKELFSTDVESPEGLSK
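ROR gamma transcriptional activity was tracked as Gal4-UAS luciferase output in stably transfected Drosophila Schneider cells, with compound added 1 hr before 700 uM copper sulfate induction and a 20 hr ambient-temperature incubation.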
SW480 rereplic – induces DNA re-replication in SW480 colon adenocarcinoma cells. SW480 DNA re-replication, Hoechst DNA content imaging, 48 h. Potency, µM (series often up to 46.1 µM), most hits filed as activators. 340,000 tested, 1.8% active; further: nearly all actives have a fitted effect of over 55% in size
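SW480 cells exposed to compounds for 48 hr at 37 C, 5% CO2, then Hoechst-stained 40 min. Nuclear DNA content imaged by fluorescence scanning (405 nm excitation, 500-530 nm emission); re-replication scored as increased high-intensity nuclei.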
MCF10A rereplic – DNA re-replication induction in MCF 10a cells. MCF 10A DNA re-replication, Hoechst nuclear intensity, 48 h. AID 624296. 350,000 tested, 2.9% active. Potency, µM (titrated, usually from 46.1 µM), usual class: activators; further: nearly all actives have a fitted effect of over 50% in size
A number is an active result; n = inactive; u = inconclusive; x = no result given; [ ] = another dose, or the depositor's remark. Compounds with a hit are over-represented: about 11% of the library has one in this group of screens. Unless noted, the call rests on the fitted dose curve; in most records, active means well fitted curve in the direction sought with a large enough effect; inconclusive means small, poorly fitted or top-dose-only effect, or another doubt; inactive means no such curve, though single readings can be large; an effect the other way counts as inactive or inconclusive.

SMILES	VP16 counter	IL-1B inflam inh	RORg inh	SW480 rereplic	MCF10A rereplic
Cc1cccc(C)c1NC(=O)C1C(c2ccc3c(c2)OCO3)=Nc2ccccc2N1C(=O)c1cccc2ccccc12 (configuration not stated)	x	n	x	x	x
CCOc1cc(C(c2c(C)[nH][nH]c2=O)c2c(C)[nH][nH]c2=O)ccc1O	n	-62.7	n	n	n
Nc1cc(-c2cccc(Br)c2)nn1Cc1ccccc1	u	n	n	n	n
CNC(=O)CSc1nnc(-c2cccs2)o1	n	n	n	n	n
c1ccc2c(c1)ncn2CCC1CCCCC1	n	n	7.94µM	u	n
Cc1ccc2cc3cc(C(=O)NCCCN4CCCC4)oc3nc2c1	n	-51	n	u	u
Cc1cc2ccc3ccccc3c2cc1CN(C)C	n	x	n	7.31µM	n
C/C(=N\NC(=O)c1ccccn1)c1ccc(Cl)cc1	n	x	u	n	n
c1ccc(CN=C(NCc2ccccc2)NCc2ccccc2)cc1	x	-80.0	x	u	u
CC1=C(C(=O)N(C)C)CC(CC(=O)NC(c2ccccc2)c2ccccc2)C(=O)N1Cc1ccc(F)cc1 (configuration not stated)	x	n	x	x	x
CN(CC(=O)Nc1ccccc1N1CCCC1)S(=O)(=O)c1ccc(F)cc1	x	n	x	n	n
O=C(c1ccc(Cn2c(=S)[nH]c3cc4c(cc3c2=O)OCO4)cc1)N1CCN(c2ccccc2)CC1	6.31µM	n	3.16µM	n	n
O=C(CCl)c1cc2c3c(c1)CC(=O)N3CCC2	3.5µM	-71	2µM	16µM	u
Cc1cc(C(=O)NNC(=S)NCc2ccccc2)cs1	n	n	n	n	u
CN1C(=O)CSc2ccc(NC(=O)Nc3ccccn3)cc21	u	-60	n	n	n
FC(F)Sc1nc2ccccc2[nH]1	u	x	13µM	n	n
Cc1ccc(C(=O)O/N=C/c2c(N3CCOCC3)n(C)c3ccccc23)cc1	3.55µM	n	1.12µM	u	u
O=C(O)c1cccc(COc2ccc(CO)cc2Cl)c1	5.01µM	n	1.78µM	n	n
O=C(c1ccc(N2CCOCC2)c([N+](=O)[O-])c1)N1CCCCC1	n	n	n	n	n
CCC(C)c1c(O)nc(SCC(=O)N2CCCCCC2)[nH]c1=O (configuration not stated)	n	-50.6	n	n	n
COc1ccc(/C=C2\NC(=O)C(C=NCc3ccccc3)=C2O)cc1	n	n	n	n	n
O=C(NCCNC1CCC(c2ccccc2)CC1)c1cccs1 (configuration not stated)	n	-72	n	u	n
O=c1c2c3nc4ccccc4nc3n(/N=C/c3ccccn3)c2ncn1-c1ccccc1	n	u	n	23µM	3.3µM
O=C(Nc1nnc(-c2ccccc2)o1)C1CCCN1S(=O)(=O)c1cccs1 (configuration not stated)	x	-59.3	x	n	n
COc1ccc(-c2cn(Cc3ccc(C(N)=O)cc3)c(-c3ccncc3)n2)cc1	x	n	x	n	u
SMILES	VP16 counter	IL-1B inflam inh	RORg inh	SW480 rereplic	MCF10A rereplic
O=C(NCC(=O)N1CCN(Cc2c(F)cccc2Cl)CC1)c1cccs1	x	n	x	x	x
Cn1cc(Cl)c(C(=O)NC2CCCCCC2)n1	n	n	n	n	n
O=C(NN=Cc1ccc(F)cc1)C1CC1	x	n	x	n	n
CCN(CC)C[C@@H]1CCCCN1CC(=O)N1c2ccccc2C(=O)Nc2cccnc21	n	x	n	x	x
Cn1c(N2CCOCC2)c(/C=N/OC(=O)c2cccnc2Cl)c2ccccc21	n[10 µM]	n	n	n	n
CCOC(=O)c1cnc(SC)nc1Sc1ccccc1Cl	n	n	n	n	u
COc1ccc(OC(C)C(=O)Nc2ccc([N+](=O)[O-])cc2)cc1 (configuration not stated)	n	n	u	n	n
Cn1cccc1/C=N/NC(=O)c1cc(-c2cccs2)nc2ccccc12	u	n	7.1µM	15µM	5.8µM
